High-throughput results: PubChem BioAssay, National Center for Advancing Translational Sciences (NCATS)
TGFb inhibitor – TGF-b pathway inhibition. HepG2 CAGA-GFP TGF-b/SMAD3 reporter, GFP fluorescence, 18 h; TGF-beta stimulated, 500 pg/mL final. Potency, µM (doses to about 46.1 µM), inactives show at the top dose activity, negative = inhibition, hits mostly inhibitors. 1.2% of 410,000 active; further: on the % scale 0 is the no-effect control and ±100 the full control effect; nearly all actives have a fitted effect of over 65% in size
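Inhibition was scored as loss of TGF-beta-induced (500 pg/mL final, 18 hours, 37 degrees C) GFP in HEPG2 cells carrying a CAGA-GFP reporter, in DMEM with 1% FBS. Well GFP was summed per cell; Activity was normalised to unstimulated and stimulated DMSO wells, then concentration-response fitting.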
ATXN viability – reduces viability in counter-screen for ATXN expression inhibitors. S2 cells (HEK-293 line with an ATXN2-luciferase reporter) viability, CellTiter-Fluor protease fluorescence, 24 h. Potency, µM (doses to about 56.7 µM), hits mostly cytotoxic. 0.49% of 400,000 active; further: nearly all actives have a fitted effect of over 40% in size
HepG2 viability – counter-screen for TGF-b inhibitors: cytotoxicity in HepG2 cells | HepG2 CAGA-GFP viability, ATP luminescence, 18 h | Potency, µM (highest dose often 46.1 µM), without a hit: at the top dose activity change, negative = cytotoxicity, usual class: cytotoxic | 0.76% of 410,000 active | AID 588856
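HepG2 CAGA-GFP cells (1000/well, DMEM with 1% FBS) received compound, then TGF-beta at 500 pg/mL final, and were incubated 18 hours at 37 degrees C. Viability was read by CellTiter-Glo luminescence. Media-only wells were set as complete cell-killing and DMSO as no toxicity.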
A549 viability – kills or reduces viability of A549 cells in Nrf2 counter-screen. 0.16% of 390,000 active. AID 504648. Potency, µM (series often up to 46 µM), without a hit: at the top dose activity change, negative = cytotoxicity, usual class: inhibitors. A549 ARE-Fluc cells, CellTiter-Fluor viability, 18-24 h; further: on the % scale 0 is the no-effect control and ±100 the full control effect
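Cytotoxicity counterscreen: CellTiter-Fluor fluorescence was measured in A549 ARE_Fluc cells after 18-24 h of compound exposure in a concentration series. The subsequent BugLite luminescent read reports ARE-luciferase activity.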
Nrf2 inh – blocks Nrf2 signaling; A549 ARE-Fluc reporter, luciferase luminescence, 18-24 h; Potency, µM (titrated, usually from 46 µM), for inactives: top-dose activity change, negative = inhibition, most hits filed as inhibitors; 2.1% of 360,000 active; AID 504444; further: on the % scale 0 is the no-effect control and ±100 the full control effect; nearly all actives have a fitted effect of over 60% in size
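Reporter: ARE-Fluc in A549. Exposure: 18-24 h, 37 °C, 5% CO2, 5% FBS OPTI-MEM. Readouts: fluorescent cytotoxicity (CellTiter-Fluor), then luminescent Nrf2 signal after BugLite.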
ATXN2 expr inh – inhibitors of ATXN2 expression; 0.72% of 360,000 active; HEK-293 ATXN2-luciferase reporter, luminescence, 24 h; AID 1745845; Potency, µM (top dose mostly 57 µM), inactives show top-dose activity change, negative = inhibition, usual class: inhibitors; further: on the % scale 0 is the no-effect control and ±100 the full control effect; nearly all actives have a fitted effect of over 55% in size
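qHTS (up to 57 uM final) was run with 24 h compound exposure of reporter cells at 37 °C. Each well was multiplexed: SteadyGlo luminescence measured ATXN2-luciferase expression after a fluorogenic Gly-Phe-AFC viability readout (25 uM final).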
* = called active by the depositor; i = inactive; ? = inconclusive; / = not tested or not shown; ! = not active in a repeat; [ ] = another dose, or the depositor's remark. Sampled rows, rich in hits. Any-hit rate of the full collection: about 3.8%. The call rests on the fitted dose curve; in most records, active means well fitted curve in the direction sought with a large enough effect; inconclusive means small, poorly fitted or top-dose-only effect, or another doubt; inactive means no such curve, though single readings can be large; an effect the other way counts as inactive or inconclusive. Potency means the concentration at half of the fitted maximal effect.

SMILES	TGFb inhibitor	ATXN viability	HepG2 viability	A549 viability	Nrf2 inh	ATXN2 expr inh
O=C(Nc1ccccc1)C1CCCN(C(=O)c2ccc(Cl)cc2)C1 (stereo unspecified)	-18%	i	-14%	1%	?	-33%
CC1CCCN(CCCNC(=O)c2ccc3c(c2)N(Cc2ccccc2F)C(=O)c2ccccc2S3(=O)=O)C1 (stereo unspecified)	?	?	11µM*!	-1%	?	?
CCCC(=O)N/C(N)=N/c1nc(C)c2cc(C)ccc2n1	6%	?	-13%	-20%	?	0%
COc1ccc(-c2cn[nH]c2-c2ccc(OCC(=O)NN)cc2O)cc1	1%	i	-3%	0%	-1%	20%
Cc1ccccc1NS(=O)(=O)c1ccc2[nH]cc(C(=O)N3CCCC3)c(=O)c2c1	0%	/	14%	2%	/	/
CC(=O)Nc1ccc2nc(NS(=O)(=O)c3ccc(C)cc3)sc2c1	4%	i	0%	6%	-15%	3%
Cc1cc(NC(=O)CCNS(=O)(=O)c2cc(Br)cnc2N)ccc1Br	11µM*	i	-37%	-1%	-11%	-17%
Cc1ccc(C(=O)C[n+]2cccc3cccc(O)c32)cc1	-6%	/	-11%	/	/	/
Cc1noc(NS(=O)(=O)c2ccc(NC(=O)CSc3nc4ccccc4s3)cc2)c1C	-4%	i	-4%	0%	12%	16%
Cc1ccc(-n2ncc(C(=O)NCCCN3CCc4ccccc4C3)c2C2CCN(C(=O)OC(C)(C)C)CC2)cc1C	?	/	16µM*	-14%	-25%	/
CCOc1ccc(Oc2nc(Nc3ccc(C)cc3)nc(N(C)C)n2)nn1	-18%	?	1%	-12%	21µM*	-16%
Cc1ccc(NC(=O)Cn2cnc(C(=O)Nc3ccc(C)c(C)c3)n2)cc1C	22%	i	0%	1%	10%	-1%
CCn1c2ccccc2c2nnc(N3CCN(c4ccc(OC)cc4)CC3)nc21	-13%	/	-10%	1%	?	/
COc1cccc(NC(=O)CN(C)C(=O)CC(NC(=O)c2ccccc2Cl)c2ccccc2)c1 (stereo unspecified)	10%	i	7%	-5%	-6%	4%
COC(=O)c1c(-c2ccc(F)cc2)csc1NC(=O)C1CCCO1 (stereo unspecified)	-11%	i	-7%	-4%	18µM*	/
O=C(Nc1cc(C(=O)N2CCN(CCO)CC2)c2c(c1)ncn2C1CCCC1)c1ccccc1	/	i	/	/	/	/
Cn1ncc([N+](=O)[O-])c1C(=O)NC1CCCCC1	-13%	i	-6%	1%	8%	/
O=C(O)c1cccc(NC(=O)c2cccc(S(=O)(=O)N3CCc4ccccc43)c2)c1	-14%	i	0%	10%	10%	2%
CCc1cccc(NC(=O)C2CCC(CNS(=O)(=O)c3ccc4c(c3)CCCC(=O)N4)CC2)c1 (stereo unspecified)	-18%	?	-22%	0%	13µM*	-30%
Cc1cc(C)c(C#N)c(SCC(=O)c2ccccc2)n1	10µM*	/	-9%	8%	21%	-10%
Cc1ccc(NC(=O)C2CCN(S(=O)(=O)c3ccc4c(c3)NC(=O)C(C)S4)CC2)c(Cl)c1 (stereo unspecified)	?	i	-22%	-17%	23µM*	/
CCn1c(C)nc2cc(-c3nc4n(n3)Cc3ccccc3-4)ccc21	-11%	i	1.3µM*	-7%	2.3µM*	0.4µM*
CN1CCN(c2cc(=O)n(C3CCCCC3)c(=O)[nH]2)CC1	-20%	i	-21%	16%	6%	-3%
CCCCCCN1C[C@@H](O)[C@H](n2cc(C3CC3)nn2)C[C@@H]1c1ccc(Cl)cc1	?	?	16µM*	/	/	?
CCCCOc1cccc(C(=O)N(Cc2ccccc2)C2CCS(=O)(=O)C2)c1 (stereo unspecified)	-22%	i	-9%	1%	?	-8%
SMILES	TGFb inhibitor	ATXN viability	HepG2 viability	A549 viability	Nrf2 inh	ATXN2 expr inh
CCOC(=O)C1=C[C@]2(CC)CCCN3CCc4c(n1c1ccccc41)[C@@H]32	3%	?	-6%	1%	5%	31µM*!
O=S1(=O)NCC23CCC(CC21)O3 (stereo unspecified)	1%	/	1%	-4%	-9%	/
CC(=O)C1=C(c2ccc(Cl)c(Cl)c2)N(C(C)=O)n2cnnc2S1	5.6µM*	/	-94%	?	/	/
CCc1ccc(/C=N/n2c(C)cc(C)c(C#N)c2=O)cc1	?	i	-13%	5%	9%	7%
CCN(c1ccc(OC)cc1)S(=O)(=O)c1nnc(NC(=O)c2ccc(C)cc2)s1	-22%	i	-3%	2%	-7%	/
S=C1Cc2ccccc2N1	5.6µM*	5.6µM*	8.9µM*	16µM*	12µM*	6.3µM*
CC(=O)NC(c1cccs1)c1cc(F)c2cccnc2c1O (stereo unspecified)	?	4µM*	-49%	-7%	?	?
CC1CCCN(S(=O)(=O)c2ccc(NC(=O)c3nc(SC(C)C)ncc3Cl)cc2)C1 (stereo unspecified)	0%	i	-11%	3%	-24%	8%
COc1ccc(C(N)c2csc(Nc3nncc4ccccc34)n2)cc1 (stereo unspecified)	13µM*	?	-66%	/	/	-32%
COc1ccc(OC)c(-c2nnc3n2N=C(c2ccc(OC)c(OC)c2)CS3)c1	?	?	-1%	-5%	?	-17%
N=c1sc2ccccc2n1-c1ccccc1	?	i	-28%	1%	/	1%
O=C(CSc1ccc(-c2ccc3c(c2)OCO3)nn1)Nc1nccs1	?	?	2%	-11%	?	-42%
COc1cc(/C=C/C(=O)c2ccc(O)cc2)ccc1OCC#N	?	?	-94%	?	26µM*	?
Cc1cccc(Nc2ccc(S(=O)(=O)N3CCOCC3)cc2[N+](=O)[O-])c1	-16%	i	0%	-10%	-25%	-14%
CCC(=O)Nc1ccc(C(=O)COC(=O)Cc2ccsc2)cc1	-1%	i	-3%	1%	1%	0%
COc1cc(NC(=O)COc2ccccc2[N+](=O)[O-])ccc1NC(=O)c1cccs1	?	13µM*	-50%	-16%	?	?
Cc1ccc(Sc2c(C#N)c(-c3ccccc3)nn2C)cc1	?	i	4%	-28%[1.84 µM]	5.8µM*	-21%
